From article PMC4336329 (PLoS ONE, 2015) come the findings set out here.

Each structure is given as a SMILES string. The whole screen tested about 310,000 compounds, of which about 14,000 (4.5%) showed an effect of 50% or more. Effects have a minus sign here. The full list was thinned out, with strong results kept by preference.
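Note: peak tail current of the secondary pulse compared with the same well before compound.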

For the assay, the target named is human ether-à-go-go-related gene (hERG) potassium channel (human, UniProt Q12809). Nature of the assay: primary screen, population patch clamp on CHO cells stably expressing hERG; higher = less effect of the substance.
Chain of human ether-à-go-go-related gene (hERG) potassium channel (Q12809 whole entry, looked up): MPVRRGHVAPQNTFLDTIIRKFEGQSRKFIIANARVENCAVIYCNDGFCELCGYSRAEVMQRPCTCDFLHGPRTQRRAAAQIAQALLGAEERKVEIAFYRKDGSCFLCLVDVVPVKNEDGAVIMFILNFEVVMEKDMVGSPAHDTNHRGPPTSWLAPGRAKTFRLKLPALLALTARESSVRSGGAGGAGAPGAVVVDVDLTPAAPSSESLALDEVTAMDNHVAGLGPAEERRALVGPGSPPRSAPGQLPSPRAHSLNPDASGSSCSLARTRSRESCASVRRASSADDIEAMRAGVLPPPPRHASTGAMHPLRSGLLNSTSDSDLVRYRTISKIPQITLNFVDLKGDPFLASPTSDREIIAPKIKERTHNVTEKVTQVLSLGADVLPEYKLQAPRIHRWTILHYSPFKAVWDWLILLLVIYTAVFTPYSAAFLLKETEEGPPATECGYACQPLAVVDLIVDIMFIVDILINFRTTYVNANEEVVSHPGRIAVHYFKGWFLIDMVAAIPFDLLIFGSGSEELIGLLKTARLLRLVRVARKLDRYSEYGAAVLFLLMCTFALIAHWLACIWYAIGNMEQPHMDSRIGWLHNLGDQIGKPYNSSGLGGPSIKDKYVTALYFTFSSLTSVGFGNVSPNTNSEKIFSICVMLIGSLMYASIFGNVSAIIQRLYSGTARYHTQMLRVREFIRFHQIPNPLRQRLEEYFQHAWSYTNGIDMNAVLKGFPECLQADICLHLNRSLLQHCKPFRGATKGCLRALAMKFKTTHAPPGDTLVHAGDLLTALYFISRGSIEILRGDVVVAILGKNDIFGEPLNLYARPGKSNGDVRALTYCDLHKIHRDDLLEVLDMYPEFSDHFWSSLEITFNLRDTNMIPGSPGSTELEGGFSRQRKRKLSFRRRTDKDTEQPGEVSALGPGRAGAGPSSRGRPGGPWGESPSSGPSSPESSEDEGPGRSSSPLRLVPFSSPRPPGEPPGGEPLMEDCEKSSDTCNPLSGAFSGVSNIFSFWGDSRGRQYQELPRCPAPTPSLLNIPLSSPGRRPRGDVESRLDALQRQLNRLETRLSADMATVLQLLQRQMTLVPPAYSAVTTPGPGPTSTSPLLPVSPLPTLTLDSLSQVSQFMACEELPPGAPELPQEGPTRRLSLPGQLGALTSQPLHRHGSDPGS
For `O=C(O)C1Cc2ccccc2-c2ccccc2C1`, the “hERG current change (%, negative = inhibition) at 10uM” value is 20.1%. As to `CC(C)(C)c1cc(NCCCn2ccnc2)n2ncc(-c3ccc(Cl)cc3)c2n1`, the “hERG current change (%, negative = inhibition) at 10uM” value is recorded as 12.1%. To `Cn1c(OCc2cccnc2)nc2c1c(=O)n(Cc1ccccc1)c(=O)n2C` belongs -56.1%; to `CN(C)CCOc1ccccc1Cc1ccccc1.O=C(O)CC(O)(CC(=O)O)C(=O)O`, -61.9%; to `CCCCNC(=S)Nc1ccc2nc3n(c(=O)c2c1)CCCCC3`, -43.6%.

`COc1cc(NC(=O)C2CCC(CNc3c(N4CCC(C)CC4)c(=O)c3=O)CC2)cc(OC)c1` (centres unmarked): the “hERG current change (%, negative = inhibition) at 10uM” value was 16.7%.

`Cc1ccc(Cl)cc1S(=O)(=O)N1CCC(C(=O)NC2CCN(Cc3ccccc3)CC2)CC1`: the “hERG current change (%, negative = inhibition) at 10uM” value is listed as -71.5%. Regarding `O=C(CC(C(=O)O)C1CCCO1)Nc1cccc(C(F)(F)F)c1` (centres unmarked), the “hERG current change (%, negative = inhibition) at 10uM” value was 5.84%. To `CCN(CC)S(=O)(=O)c1ccc(-c2nnc(SCC(C)=O)o2)cc1` belongs -8.48%; to `COc1cc(/C=C2\C(=O)NN(c3ccccc3)C2=O)cc([N+](=O)[O-])c1O`, 22%.

As to `Cc1ccccc1N=CC=C1OC(C)(C)C(C)(C)O1`, the “hERG current change (%, negative = inhibition) at 10uM” value worked out at -1.54%.

On to `CN1CCN(CC(O)COc2ccccc2)CC1` (centres unmarked), for which the “hERG current change (%, negative = inhibition) at 10uM” value was -0.905%. Take `COc1cc(OC)cc(C(=O)NCCSc2c[nH]c3ccccc23)c1`: the “hERG current change (%, negative = inhibition) at 10uM” value is listed as -17.1%. As to `Cc1ccc2[nH]c3c(c2c1)CCNC3=O`, the “hERG current change (%, negative = inhibition) at 10uM” value is 4.86%. On to `COc1ccc(-c2cc(C(=O)NCc3cccs3)no2)cc1`, for which the “hERG current change (%, negative = inhibition) at 10uM” value was 7.1%. With `Cc1ccc(-c2cn3nc(C)c(C)nc3n2)cc1`, the “hERG current change (%, negative = inhibition) at 10uM” value is -6.47%. The result for `O=C(NC1CCN(Cc2ccccc2)CC1)c1c(Cl)cccc1Cl` reads -10.7%; that for `Cc1cccc2sc(N(CCCN(C)C)C(=O)c3ccc(S(=O)(=O)N4CCc5ccccc5C4)cc3)nc12.Cl`, 13.9%.

For `CCC(=NCCc1c(C)[nH]c2ccccc12)C1=C(O)CC(c2ccccc2)CC1=O` (centres unmarked), the “hERG current change (%, negative = inhibition) at 10uM” value was 6.02%. To `CN1CCN(/N=C/c2cccc(Cl)c2Cl)CC1.Cl` belongs 6.09%; to `O=C(NCCCO)/C(=C/c1ccc(-c2cccc([N+](=O)[O-])c2)o1)NC(=O)c1ccccc1`, -31.5%. In the case of `CN(Cc1cccc(Cl)c1)C(=O)C1CCC(=O)N(C2CC2)C1` (centres unmarked), the “hERG current change (%, negative = inhibition) at 10uM” value was 1.31%. Regarding `Cc1c(C(=O)N2CC(C)OC(C)C2)sc2nc(-c3ccc(F)cc3)cn12` (centres unmarked), the “hERG current change (%, negative = inhibition) at 10uM” value was determined as -38.4%. To `COC(=O)c1cnc(SCc2ccc([N+](=O)[O-])cc2)n1C` belongs -32%; to `Cl.OC(CNC1CCCC1)COc1ccc(F)cc1` (centres unmarked), 5.27%. To `COCc1nnc(SCC(=O)NCc2ccccc2)n1-c1ccccc1` belongs -3.33%; to `COc1ccc(-c2cc(CCCC(=O)NCCc3ccc(OC)cc3OC)no2)cc1`, 5.37%; to `Cc1cc(NC(=O)CSc2nc3ccccc3c(=O)n2CCCC(=O)NCc2ccccc2)n[nH]1`, -8.72%. To `Cc1cc(CNC(=O)c2cccc(OC3CCN(S(=O)(=O)N(C)C)CC3)c2)on1` belongs 0.225%; to `CC(CC(=O)N(C)CC(=O)Nc1ccc(N2CCOCC2)cc1)c1ccccc1` (centres unmarked), -13.3%; to `CCCOP(=O)(c1ccc(N(C)C)cc1)C(O)c1ccc(Cl)cc1Cl` (centres unmarked), -54.9%. `Br.CCCCCCN1Cc2ccccc2C1`: the “hERG current change (%, negative = inhibition) at 10uM” value was -39.3%.

Turning to `CCOC(=O)c1[nH]c2ccc(OC)cc2c1NC(=O)c1nonc1C`, the “hERG current change (%, negative = inhibition) at 10uM” value worked out at 6.27%. Consider `Cc1ccc(-c2[nH]c3ccccc3c2SCCN)cc1`, for which the “hERG current change (%, negative = inhibition) at 10uM” value is listed as -27.6%. Take `CN1CCN(C(=O)c2cc3c(s2)-c2ccccc2S(=O)(=O)C3)CC1`: the “hERG current change (%, negative = inhibition) at 10uM” value was 4.14%. The result for `COCCOC(=O)c1c(N)n(Cc2ccc(OC)cc2)c2nc3ccccc3nc12` reads -75.4%; that for `COc1ccc(N(Cc2ccccc2)N=O)cc1`, -23.3%. Regarding `CCC(C)NCCCCOc1ccc(Cl)cc1C.O=C(O)C(=O)O` (centres unmarked), the “hERG current change (%, negative = inhibition) at 10uM” value is given as -58.6%. As to `COc1ccc(CN2CCC(=O)N([C@H](CO)Cc3ccccc3)CC2)cc1`, the “hERG current change (%, negative = inhibition) at 10uM” value is reported as -2.16%. Consider `COCCn1c(=O)[nH]c2cc(C(=O)NCCN3CCN(c4cccc(Cl)c4)CC3)ccc2c1=O`, for which the “hERG current change (%, negative = inhibition) at 10uM” value came to 12.8%. Take `O=C(COc1ccc([N+](=O)[O-])cc1)NCc1ccncc1`: the “hERG current change (%, negative = inhibition) at 10uM” value is listed as -67.6%.

As to `CC(=O)OCC1(C)CN(c2ccccc2)NC1=O` (centres unmarked), the “hERG current change (%, negative = inhibition) at 10uM” value was determined as 13.7%. With `OCCC1CN(Cc2cccn2-c2nccs2)CCN1CCc1ccccc1` (centres unmarked), the “hERG current change (%, negative = inhibition) at 10uM” value was -73.6%. To `O=C(O)c1ccc(Cn2cnc3scc(-c4ccccc4)c3c2=O)cc1` belongs 20.8%. Turning to `CCOc1ccc(OCC)c(NC(=O)CN2CCN(CC(=O)NC(C)C)CC2)c1.Cl`, the “hERG current change (%, negative = inhibition) at 10uM” value is 9.43%. As to `Nc1nc(CN2CCN(c3ccccc3F)CC2)nc(Nc2ccc3c(c2)OCCO3)n1`, the “hERG current change (%, negative = inhibition) at 10uM” value is given as -74.4%. Regarding `Br.Cc1cccc(C2CN(C)CCc3c2cc(O)c(O)c3Cl)c1` (centres unmarked), the “hERG current change (%, negative = inhibition) at 10uM” value was -51.1%.
